The list is not random: actives were taken first. Their share in the collection is about 1.2%.
LAP4-GFP MLPCN – alters LAP4-GFP fluorescence in TOR pathway yeast screen; AID 2023; S. cerevisiae LAP4-GFP multiplex, flow cytometry GFP, 3 h; median GFP as percent of DMSO wells; GFP response vs DMSO, % at 10 µM; actives 0.34% (n = 320,000);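 active means GFP response vs DMSO above a set limit, about the screen mean plus 3 SD, cut at about 150% in these data; inconclusive means under 70 cell events counted for the yeast strain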
Pemphigus Ab inh – blocks pemphigus antibody binding to human desmoglein-3; actives 0.48% (n = 310,000); AID 588358; binding (percent of control), % at 10 µM; P32926; DSG3-coupled beads, scFv-anti-DSG3-GFP binding, flow cytometry; stronger effect = lower value;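 active means binding more than 3 SD below its plate's average and above zero; inconclusive means below that plate limit but binding exactly zero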;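 further: hits lower antibody fragment binding to DSG3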
Target sequence (P32926 whole entry, looked up, the tested form may be a part): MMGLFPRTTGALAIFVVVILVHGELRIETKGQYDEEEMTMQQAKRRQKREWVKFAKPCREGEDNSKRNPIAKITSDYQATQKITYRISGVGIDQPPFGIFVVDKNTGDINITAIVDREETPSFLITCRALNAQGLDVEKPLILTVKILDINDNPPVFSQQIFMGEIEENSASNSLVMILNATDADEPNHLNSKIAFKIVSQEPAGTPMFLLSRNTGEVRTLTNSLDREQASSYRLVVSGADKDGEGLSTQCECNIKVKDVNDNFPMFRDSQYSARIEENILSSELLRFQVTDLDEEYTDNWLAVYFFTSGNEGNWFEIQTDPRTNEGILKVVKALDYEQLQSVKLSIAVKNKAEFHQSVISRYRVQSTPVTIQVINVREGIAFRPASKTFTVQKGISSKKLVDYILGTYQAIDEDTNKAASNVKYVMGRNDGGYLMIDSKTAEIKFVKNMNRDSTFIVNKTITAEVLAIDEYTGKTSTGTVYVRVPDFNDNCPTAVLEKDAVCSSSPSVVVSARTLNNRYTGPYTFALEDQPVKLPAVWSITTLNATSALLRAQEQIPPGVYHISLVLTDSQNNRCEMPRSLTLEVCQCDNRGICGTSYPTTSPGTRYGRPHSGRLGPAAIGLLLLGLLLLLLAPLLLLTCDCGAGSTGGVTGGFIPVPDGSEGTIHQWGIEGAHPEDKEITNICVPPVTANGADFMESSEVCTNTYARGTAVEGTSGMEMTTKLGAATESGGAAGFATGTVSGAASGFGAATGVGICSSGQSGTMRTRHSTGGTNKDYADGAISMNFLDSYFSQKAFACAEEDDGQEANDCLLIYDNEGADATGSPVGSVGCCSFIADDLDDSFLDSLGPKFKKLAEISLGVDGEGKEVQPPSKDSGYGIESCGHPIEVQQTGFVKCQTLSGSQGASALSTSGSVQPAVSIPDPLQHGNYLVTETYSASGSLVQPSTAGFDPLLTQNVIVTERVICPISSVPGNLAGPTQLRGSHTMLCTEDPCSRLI
MEP2 TOR yeast – modulators of TOR pathway MEP2-GFP in S. cerevisiae | S. cerevisiae MEP2-GFP strain, flow cytometry GFP, 3 h; 100% = DMSO control level | GFP response vs DMSO, % at 10 µM | actives 0.51% (n = 330,000);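 active means GFP response versus DMSO above a set limit, roughly screen mean plus 3 SD, cut at about 180% in these data; inconclusive means fewer than 70 cells counted for a yeast strain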;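 further: median GFP fluorescence of the barcode-gated MEP2-GFP cells per well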
RPL19A TOR yeast – alters RPL19A-GFP fluorescence in TOR pathway yeast screen. percent response vs DMSO, % at 10 µM. actives 0.3% (n = 330,000). AID 2025. S. cerevisiae RPL19A-GFP strain, flow cytometry, 3 h; stronger effect = lower value;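 active means percent response vs DMSO below 50%; inconclusive means fewer than 70 events counted for the yeast strain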;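 further: median channel GFP fluorescence of the barcoded RPL19A-GFP strain; lower means less RPL19A-GFP as with rapamycin TOR inhibition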
CIT2-GFP yeast – modulators of TOR pathway CIT2-GFP in S. cerevisiae; S. cerevisiae CIT2-GFP strain, flow cytometry, 3 h; 100 means same as DMSO wells; GFP response vs DMSO, % at 10 µM; actives 0.065% (n = 320,000);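 active means GFP response relative to DMSO above a set limit, near the screen mean plus 3 SD, cut at about 150% in these data; inconclusive means Fewer than 70 cells measured for a yeast strain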;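 further: ratio of well median GFP fluorescence to mean of DMSO wells on the plate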
AGP1-GFP MLPCN – yeast TOR pathway AGP1-GFP modulation | S. cerevisiae AGP1-GFP multiplex flow cytometry, 3 h; GFP as percent of DMSO wells | GFP response vs DMSO, % at 10 µM | actives 0.02% (n = 320,000) | AID 2066;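 active means GFP response relative to DMSO above a set limit, near screen average plus 3 SD, cut at about 150% in these data; inconclusive means fewer than 70 cells counted for the yeast strain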;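 further: median GFP channel fluorescence of the gated AGP1 strain per well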
Each line names hits and unclear results; the compound was inactive in the other large screens; [ ] = another dose, or the depositor's remark.

O=[N+]([O-])c1ccc(N2N=C(c3ccco3)CC2c2ccccc2)cc1 (configuration not stated)	CIT2-GFP yeast 223
COc1ccc(C(=O)Nc2ccc3c(c2)C(=O)c2ccccc2C3=O)cc1OC	Pemphigus Ab inh 72
Cc1cccc(C)c1OCC(=O)Nc1ccccc1N1CCCCC1	none
COc1ccc(C(CC(=O)NCc2ccco2)c2ccc(F)cc2)cc1 (configuration not stated)	Pemphigus Ab inh 31 (no result: CIT2-GFP yeast)
CCC(CC)c1nnc(NC(=O)c2c(C)nn(Cc3ccccc3Cl)c2C)s1	Pemphigus Ab inh 53
c1coc(-c2nnc(-c3ccco3)nn2)c1	none
Cc1cccc(CSCc2ccc(C(=O)NC(C)C)o2)c1	MEP2 TOR yeast 259
O=C(CCCN1C(=O)c2cccc3cccc(c23)C1=O)N1CCN(c2ccccc2)CC1	Pemphigus Ab inh 47
Cn1nc(-c2ccc(Cl)cc2)nc2c(=O)n(C)c(=O)nc1-2	LAP4-GFP MLPCN 203 (no result: Pemphigus Ab inh)
Cc1ccccc1NC(=O)Cn1nc(-c2ccccc2)nc1-c1ccccc1	Pemphigus Ab inh -17
Cc1c(NC(=O)CN2CC(C)OC(C)C2)c(=O)n(-c2ccccc2)n1C (configuration not stated)	none
CCOc1ccccc1C1N=C(c2ccc(OC)cc2)CC(c2ccccc2O)N1 (configuration not stated)	LAP4-GFP MLPCN 167
Cc1ccc(S(=O)(=O)Nc2c(C)n(C)n(-c3ccccc3)c2=O)cc1C(=O)NCc1ccco1	none (no result: LAP4-GFP MLPCN, MEP2 TOR yeast, RPL19A TOR yeast, CIT2-GFP yeast, AGP1-GFP MLPCN)
CCC(c1nnnn1CCOC)N1CCN(Cc2ccccc2OC)CC1 (configuration not stated)	MEP2 TOR yeast 260[may fluoresce violet], CIT2-GFP yeast inconclusive, AGP1-GFP MLPCN inconclusive (no result: RPL19A TOR yeast)
O=C(N/N=C/c1ccc(F)cc1)c1cccc(NC(=O)c2ccccc2Cl)c1	none
Cc1ccc(/C=C/C(=O)N2CC(C)CC(C)C2)o1 (configuration not stated)	MEP2 TOR yeast 275 (no result: RPL19A TOR yeast)
CC(C)(C)n1nnnc1C(c1cccnc1)N1CCN(c2cccc(C(F)(F)F)c2)CC1 (configuration not stated)	none (no result: AGP1-GFP MLPCN)
CCN(CC)c1ccc(C2C(C(C)=O)C(=O)CC(C)(O)C2C(C)=O)cc1 (configuration not stated)	LAP4-GFP MLPCN inconclusive, MEP2 TOR yeast 249[may fluoresce violet], RPL19A TOR yeast 14[may fluoresce violet], CIT2-GFP yeast inconclusive, AGP1-GFP MLPCN inconclusive
O=C(CSc1nnc(-c2cccs2)n1C1CC1)NCC1CCCO1 (configuration not stated)	none
COc1ccc2nc(NCc3ccc(OC)c(OC)c3OC)sc2c1	none (no result: LAP4-GFP MLPCN, MEP2 TOR yeast, RPL19A TOR yeast, CIT2-GFP yeast, AGP1-GFP MLPCN)
CCN(CC)C(=S)SCC(=O)c1ccccc1	none (no result: Pemphigus Ab inh, CIT2-GFP yeast)
CC12CCCC(CC(=O)O)(C1)NC(=O)C2 (configuration not stated)	Pemphigus Ab inh 64 (no result: LAP4-GFP MLPCN, MEP2 TOR yeast, RPL19A TOR yeast, CIT2-GFP yeast, AGP1-GFP MLPCN)
COCCCOc1ccnc(CS(=O)c2nc3ccccc3[nH]2)c1C (configuration not stated)	none
O=C(CCCN1C(=O)c2cccc3cccc(c23)C1=O)N1CCN(c2ccccc2O)CC1	none
Nc1ccc2c(c1)[nH]c(=O)c1cc(N)ccc12	Pemphigus Ab inh 75 (no result: LAP4-GFP MLPCN, MEP2 TOR yeast, RPL19A TOR yeast, CIT2-GFP yeast, AGP1-GFP MLPCN)
O=C(NCCN1CCOCC1)c1ccc(CS(=O)(=O)Cc2ccccc2F)o1	MEP2 TOR yeast 192
Cc1c(C(=O)NCc2ccc3c(c2)OCO3)sc2nc(-c3ccccc3)cn12	Pemphigus Ab inh 58
Cc1ccc(/C=N/NC(=O)c2ccccn2)s1	MEP2 TOR yeast 200
CS(=O)(=O)N(CC(=O)NCCSCc1cccc(Cl)c1)c1ccc(F)cc1	none
Cc1cccc(-n2nc3c(c2NC(=O)c2ccco2)CSC3)c1C	Pemphigus Ab inh 87
CCN(CC(=O)Nc1c(F)cccc1F)C(=O)c1ccc2ccccc2n1	none
COc1cc(OC)c(/C=N/NC(=O)c2ccc(NC(C)=O)cc2)cc1Br	Pemphigus Ab inh 74 (no result: LAP4-GFP MLPCN, MEP2 TOR yeast, RPL19A TOR yeast, CIT2-GFP yeast, AGP1-GFP MLPCN)
CN1CCN(c2ccccc2NC(=O)c2ccc3c(c2)OCCO3)CC1	none (no result: Pemphigus Ab inh)
CCn1c(=O)c(C(=O)CN2CCN(S(=O)(=O)c3cc(C)ccc3C)CC2)c(N)n(Cc2ccccc2)c1=O	Pemphigus Ab inh 88
O=c1c(Cl)c(O)c2cccc3c4ccccc4n1c23	none
C/C(=N\Nc1ccc(S(=O)(=O)Nc2ccccc2)cc1[N+](=O)[O-])c1ccc(N2CCOCC2)cc1	Pemphigus Ab inh 76
COc1ccc(NC(=O)CSc2n[nH]c(-c3ccccn3)n2)cc1	MEP2 TOR yeast 314[may fluoresce violet], RPL19A TOR yeast 37[may fluoresce violet], CIT2-GFP yeast inconclusive, AGP1-GFP MLPCN inconclusive
COc1ccc(NC(=S)N(CCCOC(C)C)C2CCN(C(C)=O)CC2)cc1Cl	none
O=C1C=C(c2cccc(CO)c2)C[C@@H](c2ccc(F)cc2)C1	none
Cc1ccc(C(=O)OCC(=O)Nc2ccc3c(c2)OCO3)o1	MEP2 TOR yeast 491[may fluoresce violet], CIT2-GFP yeast inconclusive
O=[N+]([O-])c1ccc(O)c(/C=N/n2cnc3ccccc32)c1	MEP2 TOR yeast 184[may fluoresce violet], CIT2-GFP yeast inconclusive, AGP1-GFP MLPCN inconclusive
Cc1cc2c(c(C)c1CCO)C(=O)[C@H](C)C2	none
Cc1onc(-c2ccccc2Cl)c1C(=O)Nc1cccc2cccnc12	MEP2 TOR yeast 355[may fluoresce violet], RPL19A TOR yeast 16[may fluoresce violet], CIT2-GFP yeast inconclusive, AGP1-GFP MLPCN inconclusive
CC1CCCCN1C(=S)NC(=O)c1cc(Br)ccc1Cl (configuration not stated)	Pemphigus Ab inh inconclusive
Cc1c(NC(=O)CN2c3ccccc3CC2C)c(=O)n(-c2ccccc2)n1C (configuration not stated)	Pemphigus Ab inh 103
Cc1noc(C)c1NC(=O)N(C)C[C@H]1OCc2cnnn2CCCC(=O)N([C@H](C)CO)C[C@@H]1C	none (no result: LAP4-GFP MLPCN, MEP2 TOR yeast, RPL19A TOR yeast, CIT2-GFP yeast, AGP1-GFP MLPCN)
Cc1ccc(OCc2ccc(C(=O)Nc3nccs3)o2)cc1C	MEP2 TOR yeast 255[may fluoresce violet], RPL19A TOR yeast 15[may fluoresce violet], CIT2-GFP yeast inconclusive, AGP1-GFP MLPCN inconclusive
CCOc1ccccc1NC(=O)CC1(CC(=O)N2CCOCC2)CCCC1	none (no result: LAP4-GFP MLPCN, MEP2 TOR yeast, RPL19A TOR yeast, CIT2-GFP yeast, AGP1-GFP MLPCN)
COc1ccccc1NS(=O)(=O)c1cc(C(=O)NC2CC(C)(C)NC(C)(C)C2)ccc1Cl	none (no result: LAP4-GFP MLPCN, MEP2 TOR yeast, RPL19A TOR yeast, CIT2-GFP yeast, AGP1-GFP MLPCN)
CC(=O)C1=C(O)CC(c2ccccc2)CC1=NCCc1c(C)[nH]c2ccc(C)cc12 (configuration not stated)	Pemphigus Ab inh -12
O=C(N/N=C/c1cc(O)ccc1[N+](=O)[O-])c1ccc2c(c1)OCCO2	none
Cc1ccccc1-c1cccc([C@@H]2C[C@H]3[C@H](CON3C)CN2C(=O)CCc2ccccc2)c1	none (no result: LAP4-GFP MLPCN, MEP2 TOR yeast, RPL19A TOR yeast, CIT2-GFP yeast, AGP1-GFP MLPCN)
C=C1C(=O)C=C2CN(C(=O)c3ccccc3)[C@@](Cc3ccc(F)cc3)(C(=O)OC)[C@@H]12	LAP4-GFP MLPCN 173
O=C(CCCCCN1C(=O)c2cccc3cccc(c23)C1=O)NCCO	Pemphigus Ab inh 73
CN(C)Cc1cc(O)c(CN(C)C)cc1O	Pemphigus Ab inh 92
CC(=O)c1cc(NC(=O)c2ccc(C)cc2)c(=O)oc1C	LAP4-GFP MLPCN 166 (no result: AGP1-GFP MLPCN)

Screening data as filed in PubChem.
